From PubChem BioAssay AID504840 (Johns Hopkins Ion Channel Center, 2011)
Among all 1,500 compounds or so, about 890 (59%) were called active. So high a share suggests a set chosen from earlier hits. A selection follows. Potency and affinity values are given separately. Unmarked numbers belong to inactive results.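 How the source made its calls: active means inhibition of the choline-evoked signal at any tested dose together with a fitted dose-response curve; inactive means no inhibition at any dose or no curve.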

molecular target: High affinity choline transporter 1 (Homo sapiens) (UniProt Q9GZV3); test: CHT inhibitors, dose response, cell-based, 5-point CRC, membrane potential dye (AID 504840); conditions: HEK293-CHT, choline-induced depolarization, CHT with LV-to-AA double alanine mutation; series mostly up to 37 µM; inhibition: at the top concentration;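 further: 0% = buffer-only response and 100% = EC90 choline response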
Sequence (Q9GZV3 whole entry, looked up): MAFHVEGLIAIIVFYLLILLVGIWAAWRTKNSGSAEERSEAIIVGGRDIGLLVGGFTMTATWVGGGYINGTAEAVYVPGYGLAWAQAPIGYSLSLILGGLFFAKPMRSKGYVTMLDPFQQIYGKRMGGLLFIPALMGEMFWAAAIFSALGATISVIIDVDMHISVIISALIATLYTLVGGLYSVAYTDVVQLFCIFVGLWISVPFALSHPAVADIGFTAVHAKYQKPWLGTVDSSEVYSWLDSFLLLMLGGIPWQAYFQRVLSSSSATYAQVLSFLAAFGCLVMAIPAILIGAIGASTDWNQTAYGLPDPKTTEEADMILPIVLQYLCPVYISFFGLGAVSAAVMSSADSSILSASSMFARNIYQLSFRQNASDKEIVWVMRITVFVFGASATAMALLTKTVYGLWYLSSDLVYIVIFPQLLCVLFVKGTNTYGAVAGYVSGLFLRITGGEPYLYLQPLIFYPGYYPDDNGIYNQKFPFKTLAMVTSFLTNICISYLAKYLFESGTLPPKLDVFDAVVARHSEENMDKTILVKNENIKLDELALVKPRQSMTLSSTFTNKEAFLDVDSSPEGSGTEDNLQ

| SMILES | inhibition [%] |
| --- | --- |
| CCN(CC)CCCN1C=C2C(=O)C(C)(OC(=O)CCC(=O)OC)C(=O)C=C2C=C1C1CC1 (centres undefined) | 59.8 |
| CC(Oc1ccc2ccccc2c1)C(=O)NNC(=S)NC(=O)c1ccco1 (centres undefined) | 21.3 |
| Cc1ccc(OCC(=O)NNC(=S)NC(=O)C(C)(C)C)c(Br)c1 | 49.2 |
| CCCCCc1cc(=O)oc2c(C(CCN3CCCCC3)c3cc(OC)c(OC)c(OC)c3)c(OC)cc(OC)c12 (centres undefined) | 64.2 |
| COc1cc(CN(C)Cc2cc(=O)n3ccsc3n2)ccc1OC(F)F | 20.5 |
| COc1ccc(CNC(=O)[C@H](C)NC(=O)N2CCn3c2nc2ccccc23)cc1 | 45.6 |
| O=C(Cn1nc(C(F)(F)F)c2c1CCC2)NCc1ccc(F)cc1 | 29.8 |
| COc1ccc(/C=C2/SC(=S)N(CCCC(=O)N3CCN(C)CC3)C2=O)cc1 | 30.2 |
| CN1CCN(C(=O)CCN2C(=O)S/C(=C/c3ccc(Cl)cc3)C2=O)CC1 | 50.5 |
| O=C(O)CN1C(=O)/C(=C/C=C/c2ccccc2)SC1=S | 43 |
| CC(/C=C1\NC(=S)NC1=O)=C\c1ccccc1 | 14.5 |
| CN1CCN(C(=O)CCN2C(=O)/C(=C/c3cccc(Br)c3)SC2=S)CC1 | 38.4 |
| CC(=O)NC(CC(=O)NCCN1C(=O)S/C(=C\c2ccccc2)C1=O)c1ccccc1 (centres undefined) | 41.9 |
| CCC(C(=O)N1CCOCC1)n1c(C(=O)OC)cc2occc21 (centres undefined) | 11.2 |
| C=CCn1c(SCC(=O)NC(=O)NC2CCCC2)nnc1C1CCCCC1 | 22.3 |
| Cc1nc(SCC(=O)NC(=O)NCc2ccccc2)nc(C)c1C | 27.6 |
| CC(=O)Nc1cc(NC(C)=O)cc(C(=O)OC(C)C(=O)Nc2ccc(S(=O)(=O)N3CCCC3)cc2)c1 (centres undefined) | 55.2 |
| CC(=O)Nc1cccc(C(=O)OC(C)C(=O)Nc2ccc(S(=O)(=O)N3CCCC3)cc2)c1 (centres undefined) | 48.4 |
| CN(c1cccc(NC(=O)Nc2cccc(Cl)c2)c1)S(C)(=O)=O | 39.9 |
| Cc1cc(C)n2c(SCC(=O)NC3CCCCC3C)nnc2n1 (centres undefined) | 2.51 |
| CC1CCCCC1NC(=O)c1ccc2c(c1)[nH]c(=O)n2C1CCCC1 (centres undefined) | 58.6 |
| Cc1ccc(S(=O)(=O)N2CCCCC2)cc1NC(=O)CSc1nncn1-c1ccccc1 | 63.5 |

| SMILES | inhibition [%] |
| --- | --- |
| CC1CCC(NC(=O)CCn2ccc3cc(S(=O)(=O)N4CCCC4)ccc32)CC1 (centres undefined) | 51.3 |
| CCCc1nc2oc3c(NCC4CCCO4)ncnc3c2c2c1COC(C)(C)C2 (centres undefined) | 65.7 |
| CCCN(CCC)Cc1c(C(=O)N/N=C/C(C)=C\c2ccco2)nnn1-c1nonc1N | 32.6 |
| COc1ccccc1C(=O)NC1CCN(C(=S)NCCc2ccccc2)CC1 | 26.5 |
| COc1ccc(OCC(O)Cn2c(=N)n(Cc3ccccc3)c3ccccc32)cc1 (centres undefined) | 70.1 |
| Cc1ccc(OCC(O)Cn2c(=N)n(Cc3ccccc3)c3ccccc32)cc1 (centres undefined) | 70.7 |
| Cc1ccc(/C=C2\SC(=S)N(c3c(C)n(C)n(-c4ccccc4)c3=O)C2=O)cc1 | 46.4 |
| Cc1ccc(S(=O)(=O)NC2=C(N3CCN(Cc4ccccc4)CC3)C(=O)c3ccccc3C2=O)cc1 | 32.5 |
| COc1cc(/C=C2/S/C(=N/S(=O)(=O)Cc3ccccc3)NC2=O)c([N+](=O)[O-])cc1OC | 47.3 |
| COc1ccc(NC(=O)CSc2nccn2Cc2ccccc2)cc1 | 46.5 |
| CCN(C(=O)c1cc2c(=O)n3ccccc3nc2n1CCCOC)C1CCCCC1 | 37.4 |
| O=C(c1cn(-c2ccccc2)nc1-c1ccc(Cl)cc1)N1CCOCC1 | 15.1 |
| O=C(NCCCn1ccnc1)C(=O)c1cn(CC(=O)N2CCCCCC2)c2ccccc12 | 57.4 |
| N/C(=N\O)c1ccc(N2CCN(c3ncccc3C(F)(F)F)CC2)nc1 | 45.6 |
| O=S(=O)(NCc1csc(-c2cccs2)n1)c1ccc(Cl)cc1 | 32.1 |
| Cc1ccc(S(=O)(=O)N2[C@@H](c3ccc(F)cc3)C(C(=O)O)=CC[C@H]2c2ccc(C(C)C)cc2)cc1 | 40.1 |
| CCOc1ccc([C@@H]2CC=C(C(=O)O)[C@H](c3cccc(Cl)c3)N2S(=O)(=O)c2ccc(C)cc2)cc1 | 9.24 |
| CCn1c(N2CCN(S(=O)(=O)c3ccc(Cl)cc3)CC2)nc2ccccc21 | 55.8 |
| COc1ccccc1OCC(=O)NCCS(=O)(=O)N1CCN(c2ccccc2)CC1 | 27.9 |
| CCCCn1c(SCC(=O)Nc2cccc(OC)c2)nc2ccc(N3CCOCC3)cc2c1=O | 38.3 |
| CCCc1cc(C(=O)Cc2ccc(F)cc2)c(O)cc1O | 51.2 |
| CCOC(=O)c1ccc(CC(=O)c2ccc(O)cc2O)o1 | 31.9 |

| SMILES | inhibition [%] |
| --- | --- |
| Cc1ccc(-n2c(C)cc(=O)cc2C)c(C)c1 | 44.1 |
| CCCOc1ccc(C(=O)NNC(=S)NC(=O)c2ccco2)cc1 | 59.3 |
| CC[C@H](C)[C@H](NC(=O)c1ccc(Cl)cc1)C(=O)OCC(=O)c1ccc2c(c1)NC(=O)CO2 | 37 |
| CC(NC(=O)/C(C#N)=C/c1ccc([N+](=O)[O-])o1)c1ccccc1 (centres undefined) | 49.6 |
| CCCCNC(=O)/C(C#N)=C/c1ccc(-c2ccc(S(=O)(=O)N3CCOCC3)cc2)o1 | 27.3 |
| Cc1ccc(N=Cc2cc(Cc3ccccc3Cl)cc([N+](=O)[O-])c2O)c(O)c1 | 43.4 |
| CN1C[C@@H]2C(c3ccc(C(F)(F)F)cc3)C3(c4cccnc4)CC2(C3)[C@H]1c1ccccc1 (some centres undefined) | 37.1 |
| COc1cc(C(CCN2CCCCC2)c2c(OC)cc(OC)c3c(-c4ccccc4)cc(=O)oc23)cc(OC)c1OC (centres undefined) | 59.1 |
| CCN(CC(=O)NCc1cccs1)S(=O)(=O)c1ccc(C(C)C)cc1 | 51.1 |
| COCCCn1c(SCC(=O)Nc2sc3c(c2C#N)CCCC3)nnc1-c1ccncc1 | 26.6 |
| Cc1ccc(C(=O)CSc2n[nH]c(-c3ccco3)n2)cc1C | 36.4 |
| CS(=O)(=O)n1nc(OC(=O)c2cccc3ccccc23)cc1N | 40.2 |
| COc1ccc(Cc2nnc(NC(=O)c3ccccc3[N+](=O)[O-])s2)cc1 | 56.9 |
| O=C(O)c1ccccc1NSc1ccccc1[N+](=O)[O-] | 34.3 |
| COc1cc(OC)c2c(-c3ccccc3)cc(=O)oc2c1C(CCN1CCCC(C)C1)c1ccc(N(C)C)cc1 (centres undefined) | 42.6 |
| COc1ccc(C(CCN2CCCC2)c2c(OC)cc(OC)c3c(-c4ccccc4)cc(=O)oc23)cc1 (centres undefined) | 49.9 |
| COc1cc(OC)c2c(-c3ccccc3)cc(=O)oc2c1C(CCN1CCCCC1)c1ccc(N(C)C)cc1 (centres undefined) | 49.8 |
| COc1ccc(C(CCN2CCCC(C)C2)c2c(OC)cc(OC)c3c(-c4ccccc4)cc(=O)oc23)cc1 (centres undefined) | 41.5 |
| COc1cc(OC)c2c(-c3ccccc3)cc(=O)oc2c1C(CCN1CCCCC1)c1ccc2c(c1)OCO2 (centres undefined) | 56.1 |
| COc1cc(OC)c2c(-c3ccccc3)cc(=O)oc2c1C(CCN1CCCC1)c1ccc2c(c1)OCO2 (centres undefined) | 53.8 |
